Assay in all cases: NCI-60 one-dose screen, 48 h (100 = growth as untreated, 0 = no growth, -100 = all killed)
Common to all, as to details: 10 µM unless noted

Experiment [1] has as its system T-47D breast.
The subject of experiment [2] is BT-549 breast.
Experiment [3] deals with MDA-MB-435 melanoma.
Experiment [4] concerns SW-620 colon.
For experiment [5], the system named is MCF7 breast.
In experiment [6] the test system is HCT-116 colon.
Experiment [7] has as its system HCC-2998 colon.
Experiment [8] relates to KM12 colon.

Compounds without any hit were thinned out: in the full panel of roughly 83,000, 20% have a hit.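 Single-dose data. Exposure time 48 hours. Values below 10 considered active.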 Values without a mark were called inactive. The source made the active and inactive calls.

In the case of `CNNc1ncnc2c1cnn2-c1ccc(S(N)(=O)=O)cc1`, the growth was 98.2% in experiment [1]; 109% in experiment [2]; 114% in experiment [3]; 98.6% in experiment [4]; 104% in experiment [5]; 100% in experiment [6]. Besides, the figures for the growth in experiment [7] and in experiment [8] were 99.3% and 91.9%, respectively.

With `N#Cc1c(-c2ccccc2)cc(-c2ccccc2)n(CCCCCCC(=O)O)c1=O`, the growth in experiment [1] is 91.1%; in experiment [2], 101%; in experiment [3], 102%; in experiment [4], 103%; in experiment [5], 67.9%; in experiment [6] it was 98.5%. For the same molecule, the growth was 111% in experiment [7] and 98.9% in experiment [8].

As to `O=c1c2ccccc2c2nccn2c2cc(Cl)ccc12`, the growth in experiment [1] is 84.6%; in experiment [2], 89%; in experiment [3], 94.5%; in experiment [4], 80.7%; in experiment [5] it was 122%; in experiment [6], 76.4%. Also, the growth was 67.3% in experiment [7] and 150% in experiment [8].

Turning to `Clc1ccc(C2c3ccccc3-c3nccn32)c(Cl)c1` (configuration not stated), the growth was 56.2% in experiment [1]; 83.8% in experiment [2]; 89.6% in experiment [3]; 85.4% in experiment [4]; 80.5% in experiment [5]; 49% in experiment [6]. Also, the growth in experiment [7] is 99%; in experiment [8], 79.2%.

As for `O=C(c1ccccc1)c1ccc(Oc2ccc([N+](=O)[O-])cc2[N+](=O)[O-])cc1`, the growth in experiment [1] is 66.1%; in experiment [2] it was -1.35% (active); in experiment [3], -43.7% (active); in experiment [4], 3.07% (active); in experiment [5], 15.6%; in experiment [6] it was -12.8% (active). Moreover, the results for the growth in experiment [7] and in experiment [8] were 97.8% and -17.8% (active), respectively.

For the molecule `O=C(COc1ccc(/C=C2\Oc3ccc4ccccc4c3C2=O)cc1)c1ccc(Cl)cc1`, the growth is 79.4% in experiment [1]; 24.7% in experiment [2]; 101% in experiment [3]; 103% in experiment [4]; 58.5% in experiment [5]; 96.7% in experiment [6]. Moreover, the growth in experiment [7] is 134%; in experiment [8], 99.5%.

On to `Oc1c(N=Nc2nn[nH]n2)ccc2ccccc12`, for which the growth is 97.7% in experiment [1]; 83.2% in experiment [2]; 67.7% in experiment [3]; 101% in experiment [4]; 73.7% in experiment [5]; 76.5% in experiment [6]. The growth in experiment [7] is 103%; in experiment [8], 80.1%.

As to `Cc1ccc(S(=O)(=O)NCCN2c3nc4ccccc4cc3Sc3cc4ccccc4nc32)cc1`, the growth is 62.5% in experiment [1]; 46.2% in experiment [2]; 105% in experiment [3]; 87.7% in experiment [4]; 69% in experiment [5]; 70.5% in experiment [6]. In addition, the figures for the growth in experiment [7] and in experiment [8] were 86.3% and 165%, respectively.

In the case of `O=C(N/N=C/c1cccc(O)c1)c1ccc(C(F)(F)F)nc1Nc1cccc(C(F)(F)F)c1`, the growth in experiment [1] is 5.41% (active); in experiment [2] it was 1.67% (active); in experiment [3], 51.2%; in experiment [4], 7.06% (active); in experiment [5] it was 3.77% (active); in experiment [6], -21.4% (active). For the same molecule, the growth was 10.2% in experiment [7] and 8.65% (active) in experiment [8].

In the case of `N#Cc1c(-c2ccccc2)cc(-c2ccccc2)n(CC(=O)O)c1=O`, the growth is 45.3% in experiment [1]; 25.8% in experiment [2]; -10.6% (active) in experiment [3]; 32.8% in experiment [4]; 34.8% in experiment [5]; 39.2% in experiment [6]. For the same molecule, the growth is 82.4% in experiment [7] and 41.3% in experiment [8].

Turning to `O=C(NC1CCS(=O)(=O)C1)c1ccc(C(=O)c2ccccc2)cc1` (configuration not stated), the growth in experiment [1] is 107%; in experiment [2] it was 121%; in experiment [3] it was 101%; in experiment [4] it was 95.8%; in experiment [5], 105%; in experiment [6] it was 104%. Besides, the growth was 103% in experiment [7] and 125% in experiment [8].

As for `C[C@H]1O[C@@H](O[C@H]2[C@@H](O)C[C@H](O[C@H]3[C@@H](O)C[C@H](O[C@H]4CC[C@]5(C)C6C[C@@H](O)[C@]7(C)[C@@H](C8=CC(=O)OC8)CC[C@]7(O)C6CC[C@@H]5C4)O[C@@H]3C)O[C@@H]2C)C[C@H](O)[C@@H]1O` (some centres not stated), the growth is -49.1% (active) in experiment [1]; -89.6% (active) in experiment [2]; -100% (active) in experiment [3]; -97.9% (active) in experiment [4]; -26.5% (active) in experiment [5]; -88.7% (active) in experiment [6]. Besides, the growth in experiment [7] was -79.1% (active); in experiment [8], -100% (active).

In the case of `O=c1ccn(C2CC=C(CO)O2)c(=O)[nH]1` (configuration not stated), the growth in experiment [1] is 96.5%; in experiment [2], 106%; in experiment [3], 106%; in experiment [4], 103%; in experiment [5], 92%; in experiment [6] it was 96%. Moreover, the growth in experiment [7] is 123%; in experiment [8], 103%.

On to `O=C(COc1ccc(/C=C2\Cc3ccccc3C2=O)cc1)c1ccc(Cl)cc1`, for which the growth is 102% in experiment [1]; 113% in experiment [2]; 95.4% in experiment [3]; 107% in experiment [4]; 97.1% in experiment [5]; 77.7% in experiment [6]. The growth in experiment [7] is 82.2%; in experiment [8], 107%.

On to `CCSCC1CC(O)(c2ccccc2)C(c2ccccc2)C(c2ccc(Cl)cc2)O1` (configuration not stated), for which the growth in experiment [1] was -7.67% (active); in experiment [2], 1.88% (active); in experiment [3] it was -17.3% (active); in experiment [4], 1.98% (active); in experiment [5], 0.0329% (active); in experiment [6], 1.69% (active). For the same molecule, the growth in experiment [7] was 17.9%; in experiment [8], -31.2% (active).

`CCOC(=O)c1cnc2c(C)cc(C)cc2c1NCCCN(C)C`: the growth in experiment [1] is 54.5%; in experiment [2], 61.3%; in experiment [3], 32.3%; in experiment [4], 30.3%; in experiment [5], 15.1%; in experiment [6], 15.4%. Further, the growth was 29% in experiment [7] and 31.6% in experiment [8].

With `C[C@H]1c2cccc(O)c2C(O)=C2C(=O)[C@]3(O)C(O)=C(C(N)=O)C(=O)[C@@H](N(C)C)[C@@H]3[C@@H](O)[C@@H]21`, the growth in experiment [1] was 53.1%; in experiment [2], 33.8%; in experiment [3], 50.7%; in experiment [4], 65.9%; in experiment [5], 58.9%; in experiment [6], 18.6%. Also, the values for the growth in experiment [7] and in experiment [8] were 27.1% and 54.1%, respectively.

As for `COc1ccc2nc(NC(=O)CN3CCn4c(nnc4C(F)(F)F)C3)sc2c1`, the growth was 95% in experiment [1]; 96% in experiment [2]; 90% in experiment [3]; 94.5% in experiment [4]; 69.6% in experiment [5]; 99.4% in experiment [6]. Further, the growth is 103% in experiment [7] and 79.3% in experiment [8].

With `Nc1nc(Nc2ccccc2SSc2ccccc2Nc2nc(N)nc(-c3ccc(I)cc3)n2)nc(-c2ccc(I)cc2)n1`, the growth in experiment [1] was 67.1%; in experiment [2], 70.8%; in experiment [3] it was 86.7%; in experiment [4] it was 94.3%; in experiment [5], 76%; in experiment [6], 50.1%. Further, the values for the growth in experiment [7] and in experiment [8] were 105% and 37.2%, respectively.

On to `CCNCCCn1c2c(c3ccc(F)cc3c1=O)C(=O)c1cc(OC)cnc1-2`, for which the growth in experiment [1] was -10.8% (active); in experiment [2] it was -22.7% (active); in experiment [3] it was 1.77% (active); in experiment [4], -16.1% (active); in experiment [5], -4.74% (active); in experiment [6] it was -62.1% (active). The results for the growth in experiment [7] and in experiment [8] were -56.1% (active) and 1.84% (active), respectively.

`CCOC(=O)CCN(c1c(Cl)ssc1=O)C(C)C`: the growth is 112% in experiment [1]; 95.7% in experiment [2]; 107% in experiment [3]; 99.3% in experiment [4]; 89.7% in experiment [5]; 93.4% in experiment [6]. Further, the growth in experiment [7] is 115%; in experiment [8], 113%.

Take `Cn1c(N2N=C(c3ccc(Cl)cc3)CC2c2ccccc2)nc(-c2ccccc2)c(C#N)c1=O` (configuration not stated): the growth in experiment [1] is 64.4%; in experiment [2] it was 88.1%; in experiment [3], 83.6%; in experiment [4], 77.1%; in experiment [5], 62.1%; in experiment [6] it was 51%. In addition, the growth was 82.3% in experiment [7] and 78.3% in experiment [8].

On to `O=C1NC(=S)S/C1=C\c1cc(Br)ccc1O`, for which the growth in experiment [1] was 82.9%; in experiment [2], 104%; in experiment [3] it was 105%; in experiment [4], 97.6%; in experiment [5], 106%; in experiment [6], 103%. Besides, the growth in experiment [7] was 103%; in experiment [8], 90.6%.

As for `O=[N+]([O-])c1cc([N+](=O)[O-])c(N2CCCC2)cc1NN=C(c1ccc(O)cc1)c1ccc(O)cc1`, the growth in experiment [1] is -7.05% (active); in experiment [2], 86.6%; in experiment [3], 76.1%; in experiment [4] it was 107%; in experiment [5] it was 9.54% (active); in experiment [6] it was 8% (active). The results for the growth in experiment [7] and in experiment [8] were 4.45% (active) and 85.7%, respectively.

Take `CN1C(=O)C(C2=NN(C=O)C(c3ccc(F)cc3)C2)C(=O)N(C)C1=O` (configuration not stated): the growth in experiment [1] is 92.9%; in experiment [2] it was 102%; in experiment [3], 102%; in experiment [4], 98.8%; in experiment [5], 93.4%; in experiment [6], 98.7%. In addition, the growth was 97.5% in experiment [7] and 99.9% in experiment [8].

In the case of `O=C1OC(Oc2ccccc2)(c2ccccc2)c2ccccc21` (configuration not stated), the growth in experiment [1] is 100%; in experiment [2], 102%; in experiment [3] it was 102%; in experiment [4], 106%; in experiment [5] it was 117%; in experiment [6], 102%. Besides, the results for the growth in experiment [7] and in experiment [8] were 104% and 93.3%, respectively.

For `O=[N+]([O-])c1ccc2[nH]cc(-c3c4ccccc4cc4[nH]c5ccc([N+](=O)[O-])cc5c34)c2c1`, the growth is -10.2% (active) in experiment [1]; 19.2% in experiment [2]; -11.6% (active) in experiment [3]; 28% in experiment [4]; 8.11% (active) in experiment [5]; 9.37% (active) in experiment [6]. The figures for the growth in experiment [7] and in experiment [8] were 57.6% and 5.55% (active), respectively.

Regarding `CC(=O)Nc1cc2c3c(cccc3c1)-c1ccccc1-2`, the growth in experiment [1] was 75.4%; in experiment [2], 64.7%; in experiment [3], 68.4%; in experiment [4], 99.7%; in experiment [5], 96.9%; in experiment [6], 95.9%. Besides, the growth in experiment [7] was 87.8%; in experiment [8] it was 51.1%.

As for `Cc1csc(C#Cc2cncc(O)c2)n1`, the growth in experiment [1] is 98.3%; in experiment [2] it was 113%; in experiment [3], 96.8%; in experiment [4], 113%; in experiment [5] it was 97.8%; in experiment [6], 103%. In addition, the growth in experiment [7] is 107%; in experiment [8], 125%.

The values above are taken from PubChem BioAssay (NCI).
